Rows were chosen to be rich in hits. Some 1.8% of all compounds tested hit in one or more screens of this group.
Yp Topo-I inh: inhibitors of Yersinia pestis topoisomerase I; Y. pestis Topo-I cleavage product accumulation, plate reader; activity, % at 10 µM; 360,000 compounds, 0.064% hits; AID 504884; in the data active = activity above about 50%, passing the limit was not always enough
Vc quorum ag-1: quorum light induction in luxS cqsA deficient V. cholerae. V. cholerae BH1578 lux reporter, luminescence, 6 h. activation, % at 18.7 µM. 350,000 compounds, 0.16% hits; in the data active = activation mostly above about 9.7%, no sharp cut-off
MazEF act: MazEF (E. coli) toxin RNase activation; P0AE70; FAM/BHQ RNA-DNA oligo cleavage fluorescence, 5 h; activation, % at 20 µM; 350,000 compounds, 0.32% hits; AID 504720; in the data active = activation above about 50%
Target sequence (P0AE70 whole entry, looked up): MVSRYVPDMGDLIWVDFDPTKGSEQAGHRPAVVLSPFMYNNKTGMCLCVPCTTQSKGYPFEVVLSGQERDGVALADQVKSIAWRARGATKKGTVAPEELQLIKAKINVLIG
CCHF vOTU inh: CCHFV vOTU protease inhibition | 370,000 compounds, 0.55% hits | Pep-AMC fluorescence | inhibition, % at 11.5 µM; in the data active = inhibition above about 30%; also: 0% = vehicle wells with enzyme and 100% = no enzyme wells
VHR inh abs: inhibitors of human VHR1 phosphatase (DUSP3); P51452; recombinant VHR phosphatase, pNPP absorbance; inhibition, % at 13.3 µM; 290,000 compounds, 0.52% hits; in the data active = inhibition above about 50%
Target sequence (P51452 whole entry, looked up): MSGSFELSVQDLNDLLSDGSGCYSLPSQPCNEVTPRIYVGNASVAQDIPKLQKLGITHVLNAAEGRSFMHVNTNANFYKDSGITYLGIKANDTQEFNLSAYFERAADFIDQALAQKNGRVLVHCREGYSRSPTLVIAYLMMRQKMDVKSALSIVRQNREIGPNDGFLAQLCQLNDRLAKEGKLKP
PrPC surface inh: reduces human prion protein on the cell surface. inhibition, % at 13.8 µM. AID 720596. 370,000 compounds, 0.43% hits. P04156. cell surface PrPC, TR-FRET read-out; in the data active = inhibition above about 24%; also: 0% = median of the test wells and 100% = reference compound wells
Vc quorum ag-2: induces V. cholerae light production without autoinducers; shares compounds with Vc quorum ag-1; V. cholerae BH1578 lux reporter, luminescence, 6 h; AID 602243; activation, % at 50 µM; 620 tested, under 10 active; call rule not given here
The depositor's hits bear a star; i = inactive; / = not tested or not shown; + = active, no number.

SMILES	Yp Topo-I inh	Vc quorum ag-1	MazEF act	CCHF vOTU inh	VHR inh abs	PrPC surface inh	Vc quorum ag-2
COc1ccc(CCC(=O)OCC(=O)NC(=O)c2ccc(Cl)cc2)cc1	7	i	-22	-17	/	7	/
Cc1ccc(SCc2c(C(=O)N/N=C/c3ccc4c(c3)OCO4)nnn2-c2nonc2N)cc1	1	0	23	-5	10	1	/
C/C(=N\NC(=O)c1nnn(-c2nonc2N)c1CN1CCCCCC1)c1ccc(Br)cc1	-5	0	-3	6	5	5	/
COc1ccccc1N1CCN(C(=O)c2cc3c(s2)CCC3)CC1	24	12	-10	3	27	4	0
CCCCCn1c(SCC(=O)OCC)nc2cc(C(=O)N3CCC(C(N)=O)CC3)ccc2c1=O	-4	14	1	-4	25	-5	0
COc1ccc(-c2cc(CCCC(=O)NCCc3cc(OC)ccc3OC)no2)cc1	4	12	0	-6	10	-2	8
CCOC(=O)N1CCN(C(=S)NCCOC)CC1	5	12	-3	-1	18	-3	0
CCOC(=O)c1c(NC(=O)c2cccs2)sc(C)c1CC	10	114*	-12	4	14	0	1
CCCCCn1nc(C(=O)N(CC(C)C)c2c(N)n(CCCC)c(=O)[nH]c2=O)c2ccccc2c1=O	2	9	-6	11	/	2	0
CCN(CC(=O)Nc1ccccc1C(F)(F)F)C(=O)CN1C(=O)NC(C)(c2ccc3ccccc3c2)C1=O (centres undefined)	16	21*	1	0	/	-1	0
Cn1nc(-c2ccc(OCC(=O)NCC3CCCO3)cc2)c2ccccc2c1=O (centres undefined)	-2	12	5	1	10	0	1
Cc1ccccc1NC(=O)Cc1nc(COC(=O)c2ccccn2)cs1	3	14	5	-2	/	1	0
O=S(=O)(CC=CCS(=O)(=O)c1ccccc1)c1ccccc1	9	/	2	5	/	-5	/
COC(=O)Cc1c(C)c2ccc(OC(=O)c3ccccc3)cc2oc1=O	-3	12	-2	-288	9	-2	0
COc1ccc(OCC(=O)NC2CCCN(Cc3ccc(Cl)cc3)C2)cc1 (centres undefined)	32	/	-11	-1	12	9	i
CCOC(=O)c1c(-c2ccccc2)csc1NC(=O)c1nn(CC)cc1Br	-1	14	1	-7	-19	2	0
O=C(/C=C/c1cccc(F)c1)NCCCn1ccnc1	-2	1	-1	4	-2	-18	/
O=C(Nc1ccc(Cl)c(Cl)c1)Nc1ccccc1C(=O)O	-3	13	-10	-2	1	0	0
COCc1ccc(C(=O)NC2CCCN(Cc3ccccc3F)C2)o1 (centres undefined)	1	i	0	-9	6	-3	/
CCCn1nnnc1NCc1ccc(SC)cc1	-3	/	10	-2	6	7	i
CCCCNC(=O)Nc1cc(C)on1	4	14	-4	-2	-4	-1	0
CCCCNC(=O)C1CCCN1C(=O)Nc1ccc2c(c1)OCO2 (centres undefined)	/	/	/	-2	/	-4	/
Cc1ccc(CN(Cc2cc3cc(C)ccc3[nH]c2=O)C(=O)N2CCOCC2)cc1	2	17*	3	0	-20	7	7
CCCCn1nnnc1NCc1ccc(N2CCCC2)cc1	1	829*	9	7	12	-7	3
NC(=O)c1cc(-c2ccccc2)sc1NC(=O)CN1CCCCC1	-17	-1	4	-4	-14	0	/
CCCOc1ccc(C2C(C(=O)c3ccc(C)o3)=C(O)C(=O)N2CCN2CCOCC2)cc1OC (centres undefined)	1	17*	6	-17	-4	-4	200
O=c1c2c3c(sc2ncn1Cc1ccc(F)cc1)CCC3	-1	25	10	12	27	6	0
COc1cc(/C=N/NC(=O)c2cccc(C)c2)ccc1OCC(=O)Nc1ccccc1	3	0	-2	1	/	2	/
N#C/C(=C\c1ccc(-c2nc3ccccc3s2)o1)C(N)=O	-3	-1	5	3	-32	4	/
COc1cc(/C=C/C(=O)NCC2CCCCC2)cc(OC)c1OC	12	-3	-1	-12	-12	-3	/
